# Source: PubChem
# The list is not random: actives were taken first. Their share in the collection is about 19%.
# IL1B secr inh – blocks inflammasome-driven IL-1 beta release. THP-1 LPS/ATP IL-1B secretion, AlphaLISA, 16 h; active compounds read low. activity change, % at 57.5 µM. 4.7% of 360,000 active. AID 743279; in the data active means activity change below about -50%; inconclusive means mostly about -30% to -49%
#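 THP-1 cells pretreated 1 hr with compounds (up to 57.5 uM final), then stimulated with LPS (250 ng/mL final) plus ATP (1.25 mM final); secreted IL-1B measured by AlphaLISA after 16 hr, decreased signal indicating inhibition.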
# TDP1 cell noCPT – qHTS for Inhibitors of human tyrosyl-DNA phosphodiesterase 1 (TDP1): qHTS in cells in absence of CPT. DT40 Tdp1-/- hTDP1 cells, no CPT, ATP luminescence, 48 h. Potency, µM (titrated, usually from 46.2 µM), for the others: top-dose activity change, negative = growth inhibition, actives largely listed as inhibitors. 15% of 420,000 active; further: potency means the concentration at half of the fitted maximal effect; nearly all actives have a fitted effect of over 55% in size
#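 A cellular qHTS used chicken DT40 cells lacking endogenous Tdp1 but carrying stably transfected human TDP1. Compounds were applied without camptothecin, and cell growth kinetics were judged by ATP-dependent luminescence after ≥48 hr.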
# TDP1 cell CPT – DT40-hTDP1 cell growth loss with CPT | 12% of 420,000 active | chicken DT40 Tdp1-/-;hTDP1 cells + 20 nM CPT, ATP luminescence, 48 h | AID 686979 | Potency, µM (highest dose often 46.2 µM), without a hit: at the top dose activity change, negative = growth inhibition, hits mostly inhibitors; further: potency means the concentration at half of the fitted maximal effect; nearly all actives have a fitted effect of over 55% in size
#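 Chicken DT40 Tdp1-/- cells stably complemented with human TDP1 were seeded at 400 cells/well in medium containing 20 nM camptothecin, exposed to pin-transferred compounds, and grown at 37 °C for at least 48 hr. Viability was read as ATP luminescence.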
# Giardia kill – kills Giardia lamblia. Giardia lamblia trophozoite viability. activity change, % at 7.66 µM, hits read low. 0.15% of 340,000 active. AID 540267; in the data active means activity change below about -80%; inconclusive means between about -30% and that limit;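 further: parasites exposed to compound for two days anaerobically before the ATP read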
#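 ATP-content bioluminescence gauges trophozoite survival. Cells (100/well) receive compound and incubate anaerobically for 48 hrs at 37 deg C; detection reagent follows for 15-30 min at room temperature.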
# ELG1 repair inh – blocks ELG1-dependent DNA repair in HEK293T cells. AID 504467. Potency, µM (highest dose often 46.1 µM), inactives show at the top dose activity change, negative = inhibition, usual class: inhibitors. HEK293T ELG1-luciferase reporter, luminescence, 16 h; DNA damage induced by 5-fluorouridine. 2.3% of 330,000 active; further: potency means the concentration at half of the fitted maximal effect; nearly all actives have a fitted effect of over 55% in size
#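 HEK293T cells expressing luciferase-tagged ELG1 (2,000/well) received 5-Fluorouridine plus compound or DMSO for 16 hr at 37 °C. Luciferase was read by ONE-Glo luminescence after 30 min at room temperature.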
# TDP1 block – TDP1 (human) enzyme inhibition; Q9NUW8; recombinant TDP1, AlphaScreen DNA substrate cleavage; Potency, µM (titrated, usually from 130 µM), for inactives: at the top dose activity change, negative = inhibition, usual class: inhibitors; 0.28% of 350,000 active; AID 485290; further: potency means the concentration at half of the fitted maximal effect; nearly all actives have a fitted effect of over 40% in size
# Target sequence (Q9NUW8 whole entry, looked up): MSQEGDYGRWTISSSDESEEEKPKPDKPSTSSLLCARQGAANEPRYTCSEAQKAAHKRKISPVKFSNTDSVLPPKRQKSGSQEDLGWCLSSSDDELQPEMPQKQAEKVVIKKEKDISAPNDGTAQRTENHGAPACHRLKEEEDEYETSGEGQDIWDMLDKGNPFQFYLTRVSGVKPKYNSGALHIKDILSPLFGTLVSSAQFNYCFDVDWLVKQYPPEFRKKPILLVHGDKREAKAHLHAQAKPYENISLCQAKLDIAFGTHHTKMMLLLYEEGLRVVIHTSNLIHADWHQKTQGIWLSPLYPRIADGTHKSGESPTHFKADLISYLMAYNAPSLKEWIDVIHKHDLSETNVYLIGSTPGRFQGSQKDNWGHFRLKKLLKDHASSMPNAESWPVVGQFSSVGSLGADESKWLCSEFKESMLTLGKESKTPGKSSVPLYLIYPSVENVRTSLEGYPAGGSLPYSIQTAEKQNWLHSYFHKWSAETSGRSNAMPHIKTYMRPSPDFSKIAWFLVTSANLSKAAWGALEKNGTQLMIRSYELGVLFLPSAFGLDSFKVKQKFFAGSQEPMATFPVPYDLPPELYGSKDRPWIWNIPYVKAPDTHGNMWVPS
#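 Recombinant human Tdp1 (E. coli-expressed, 1 nM final) preincubated with compounds 15 min at room temperature, then 5'-biotin/3'-phosphotyrosine-FITC DNA substrate (15 nM final) added for 5 min. AlphaScreen beads (10 ug/ml final) added 10 min; cleavage lowers signal.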
# Active calls of the source: *; ? = inconclusive; / = no result given; [ ] = another dose, or the depositor's remark. Unless noted, the call rests on the fitted dose curve; in most records, active means well fitted curve in the direction sought with a large enough effect; inconclusive means small, poorly fitted or top-dose-only effect, or another doubt; inactive means no such curve, though single readings can be large; an effect the other way counts as inactive or inconclusive. On the % scale 0 is the no-effect control and ±100 the full control effect.
SMILES,IL1B secr inh,TDP1 cell noCPT,TDP1 cell CPT,Giardia kill,ELG1 repair inh,TDP1 block
CC(=O)NC(C)(c1ccccc1)c1nc(-c2ccc(S(C)(=O)=O)cc2)cs1 (stereo unspecified),-20,-24%,?,/,/,/
Cc1ccc(CNC(=O)Cc2ccc(Br)cc2)cc1,31,7.3µM*,9.2µM*,11,0%,/
O=C(NCc1cccs1)c1ccc(Cn2c(SCc3cccc(F)c3)nc3cccnc32)cc1,/,18µM*,26µM*,/,/,5%
CC(C)n1cc(CN2CCC(C(=O)Nc3cccc(-c4cccc(Cl)c4)c3)CC2)cn1,-25,?,?,11,1%,7%
COc1ccc(NC(=S)N(CCCN2CCC(C)CC2)Cc2cccs2)cc1Cl,?,18µM*,26µM*,-5,13%,-5%
C=CCn1c(SCC(=O)N2CCc3ccccc3C2)nc2sc(C)cc2c1=O,?,26µM*,?,5,?,1%
COc1ccc(NS(=O)(=O)c2ccc3c(c2)CC(C)N3C(=O)C2CCC2)cc1OC (stereo unspecified),/,0.65µM*,1µM*,/,/,3%
CCCCn1c(N)c(N(CC(C)C)C(=O)CCNC(=O)c2ccc([N+](=O)[O-])cc2)c(=O)[nH]c1=O,-12,4%,-1%,-3,11%,0%
Clc1ccc(CSc2ncnc3nc[nH]c23)cc1,-3,23µM*,?,2,14%,4%
COc1cc(-c2nnc(-c3ccc(N4CCOCC4)cc3)o2)cc(OC)c1OC,?,5.8µM*,6.5µM*,-7,-25%,4%
CC(C)C[C@H]1CN=C(N(C)C)N1CCc1cccc(F)c1,-15,-29%,-28%,-24,3%,0%
Cc1ccc2c(c1)CO[C@@]21O[C@H](CCO)C[C@H](O)[C@H]1O,20,-8%,-6%,/,/,/
COc1cccc(Cn2c(=O)cnc3cnc(OC)nc32)c1,/,-15%,6%,/,/,/
Cc1ccc(C)c(/C=N/NC(=S)NC(C)C)c1,5,5.8µM*,5.8µM*,-23,2%,6%
COCCN(CCOC)C(=O)c1cc2c(=O)n3ccccc3nc2n1C,/,-23%,-3%,/,/,-3%
Cc1cccc(-n2ncc3c2CCCC3NC(=O)CN2CCCC2=O)c1C (stereo unspecified),-3,-2%,-10%,-7,8%,2%
CCN(CC)S(=O)(=O)c1ccc(-c2cn3ccccc3n2)cc1,-27,15µM*,?,/,/,/
CC12CCC(C(N)C1=O)C2(C)C (stereo unspecified),3,-5%,6%,4,/,/
CCCCOC(=O)c1ccc(Nc2ncnc3[nH]ncc23)cc1,/,?,?,/,/,8%
O=[N+]([O-])c1ccc(N2CCN(c3nc(-c4ccc(Cl)cc4)cs3)CC2)cc1,-3,12µM*,?,-14,?,7%
O=C(COC(=O)c1cccc(NS(=O)(=O)c2ccc(F)c(F)c2)c1)NC(=O)NC1CCCCC1,-20,16µM*,?,12,-7%,6%
COC(=O)c1ccc(N2CCOCC2)c(NC(=O)c2ccco2)c1,11,-15%,-10%,-4,-1%,4%
O=C(Nc1c(C(=O)N2CCN(c3ccccc3)CC2)oc2ccccc12)c1ccco1,/,?,?,/,/,4%
O=C(OCCNc1ncc(C(F)(F)F)cc1Cl)c1ccc(S(=O)(=O)N2CCOCC2)cc1,7,-4%,-1%,13,15%,6%
COc1cc(OC)cc(-c2c(C#Cc3ccsc3)c3cc(-c4ccc(OC)nc4)ccc3n2C)c1,17,?,-22%,-22,-6%,0%
SMILES,IL1B secr inh,TDP1 cell noCPT,TDP1 cell CPT,Giardia kill,ELG1 repair inh,TDP1 block
N#Cc1ccc(NC(=O)C2Cc3ccccc3CN2S(=O)(=O)c2ccc(F)cc2)cc1 (stereo unspecified),/,?,?,/,/,4%
COc1ccc(-c2noc(N3CCN(c4cccc(Cl)c4)CC3)n2)cc1OC,/,8.2µM*,?,/,/,-11%
Cn1c(CN2CCOCC2)nc2cc(NC(=O)c3ccccc3[N+](=O)[O-])ccc21,/,-3%,-11%,/,/,-2%
CC(=O)c1ccc(N2CCN(C(=S)Nc3ccccc3F)CC2)cc1,23,7.3µM*,?,-7,6%,0%
COc1ccc2cc3c(N)nn(C(=O)Cc4ccccc4OC)c3nc2c1,-60*,9.2µM*,9.2µM*,2,?,5%
COc1ccc(CNC(=O)CN2C(=O)COc3ccc(S(=O)(=O)Nc4ccccc4)cc32)cc1,/,?,?,/,/,0%
Cc1ccc2[nH]c(CSc3ccccc3)cc(=O)c2c1,10,16µM*,18µM*,11,4%,/
Cc1nnc(N2C(=O)c3oc4ccccc4c(=O)c3C2c2cccc(OCCC(C)C)c2)s1 (stereo unspecified),/,?,-6%,/,/,-1%
CCC(=O)N1CCc2cc(Br)cc(S(=O)(=O)N3CCN(c4ccccc4OC)CC3)c21,/,23µM*,?,/,/,0%
O=C(Nc1ccc2c(c1)OCO2)Nc1ccc(F)cc1F,0,2.3µM*,3.7µM*,6,?,0%
COc1ccccc1-c1ccnc(-n2ncc(C(=O)N3CCCCC3c3cccnc3)c2C)n1 (stereo unspecified),/,-13%,13%[9.04 µM],/,/,/
O=c1c2ccccc2nc(-c2ccoc2)n1CCc1ccccc1,-4,6.5µM*,7.3µM*,6,?,2%
CCOc1ccc(NC(=O)COc2ccc3c(c2)CCC3)cc1OC,-30,-24%,-22%,-10,-3%,2%
COc1cccc(C2c3c(ncn(-c4ccccn4)c3=N)Oc3ccc4ccccc4c32)c1 (stereo unspecified),/,/,/,/,/,0%
Cc1cccc(C(=O)N2CCC(=O)N(C(COCc3ccccc3)Cc3ccccc3)CC2)c1 (stereo unspecified),-24,26µM*,?,-21,-5%,5%
CSc1ccc(CCNC(=O)CCCn2nc(C)c3sc4ccccc4c3c2=O)cc1,/,?,15µM*,/,/,-9%
CCN(C(=O)Cn1c(=O)oc2ccccc21)c1ccc(C)c(C)c1,1,-5%,-25%,?,17%,/
Cc1cccc(OCCn2cnc(Cl)c2Cl)c1,-52*,-16%,-28%,0,?,-1%
CC(=O)OC[C@@H]1O[C@H](CCON=C(C)C)C=C[C@@H]1OC(C)=O,/,/,/,/,/,6%[21 µM]
COC(=O)CC1(C(=O)OC)Oc2ccc(Br)cc2C(=O)N1c1cc(Cl)c(Cl)cc1Cl (stereo unspecified),-23,5.8µM*,8.2µM*,-4,16µM*,0%
